Records with an inconclusive call do not appear. Activity calls are given as the source filed them. Calls come from the whole dose curve; as a rule, active = well fitted inhibition curve with a large enough effect; inconclusive = small, poorly fitted or top-dose-only effect; inactive = flat fitted curve, though single readings scatter.
Assays:
CRL-7250 = normal cell line; assay: Cytotoxic Profiling of Annotated Libraries Using Quantitative High-Throughput Screening (AID 1296008); conditions: Five cell lines viability, CellTiter-Glo ATP luminescence, 48-72 h; max response: hits give low values; for max response: % is set by controls: 0 for no effect and ±100 for the full control effect
Outline: (§1)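 Cells exposed to compounds for 48 or 72 hr at 37 degrees Celsius. Viability read as ATP-coupled luminescence with CellTiter-Glo after 10 min at room temperature.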

HaCat [1] = assay: as above; conditions: Five cell lines viability, CellTiter-Glo ATP luminescence, 48-72 h; max response: hits give low values
Outline: as §1

KB-3-1 = assay: as above; conditions: Five cell lines viability, CellTiter-Glo ATP luminescence, 48-72 h; max response: hits give low values
Outline: as §1

NIH3T3 = assay: as above; conditions: Five cell lines viability, CellTiter-Glo ATP luminescence, 48-72 h; max response: hits give low values
Outline: as §1

HACAT [2] = assay: qHTS assay to identify novel small-molecules to repurpose for Merkel cell carcinoma treatment (AID 1296009); conditions: MCC and control cell lines, CellTiter-Glo viability, 72 h; at 44.8 µM (top of the series) unless noted
Outline: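 Cells were treated for 72 hr at 37 degree celsius with compounds in 8- or 11-point dose response. Viability was read by CellTiter-Glo luminescence, normalized to no-cell (cytotoxicity) and DMSO controls.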

Measured: max response
Note: nearly all actives have a fitted effect of over 60% in size.

CC(=O)O[C@@H]1C[C@@]2(C)C(CC[C@]3(C)C2CC=C2C4CC(C)(C)CC[C@]4(C(=O)O)CC[C@]23C)C(C)(C)[C@H]1O (stereo not given in full)
inactive: CRL-7250 3.23% | HaCat [1] | KB-3-1 -16.7% | NIH3T3 -4.52% | HACAT [2] inactive [at 17.4 µM]

CCCN1CCC=C(c2cc(-c3ccc(C)cc3)no2)C1
inactive: CRL-7250 | HaCat [1] | KB-3-1 9.64% | NIH3T3 | HACAT [2]

Cc1cc(C)c(-n2cc(C)c3c(Cl)nc(C)nc32)c(C)c1
inactive: CRL-7250 -11.1% | HaCat [1] | KB-3-1 -3.82% | NIH3T3 -6% | HACAT [2]

CC(C)CCCCC(=O)N[C@@H](CO)C(=O)N[C@@H](CC(C)C)C(=O)[C@@]1(CO)CO1
inactive: CRL-7250 -2.59% | HaCat [1] | KB-3-1 -12% | NIH3T3 -2.24% | HACAT [2]

COC(=O)C(Cc1ccc(OCCn2c(=O)sc3cc(C(=O)c4ccccc4)ccc32)cc1)C(=O)OC
inactive: CRL-7250 -17% | HaCat [1] | KB-3-1 0.264% | NIH3T3 2.75% | HACAT [2]

COc1ccc(NC(=O)c2ccc(-c3ccc(-c4nnc(C)o4)cc3C)cc2)cc1N1CCN(C)CC1
inactive: CRL-7250 2.13% | HaCat [1] inactive; activator | KB-3-1 2.03% | NIH3T3 -14.5% | HACAT [2] inactive; activator

COC1=CC(=O)C=C(C)C12Oc1c(Cl)c(OC)cc(OC)c1C2=O (stereo not given)
inactive: CRL-7250 0.695% | HaCat [1] | KB-3-1 | NIH3T3 -3.2% | HACAT [2]

C[C@@H](NC(=O)c1ccc(C#Cc2cccc(F)c2)cn1)C(C)(C)O
inactive: CRL-7250 -12.8% | HaCat [1] | KB-3-1 7% | NIH3T3 2.74% | HACAT [2]

CCN(Cc1ccccc1)C(=O)Cn1c(=O)n(C)c2cnc(-c3ccccc3)nc21
inactive: CRL-7250 -1.74% | HaCat [1] | KB-3-1 | NIH3T3 | HACAT [2]

CN1CCN(c2ccc(-c3cccc(CN4CCOCC4)c3)cc2NC(=O)c2c[nH]c(=O)cc2C(F)(F)F)CC1
inactive: CRL-7250 -6.65% | HaCat [1] | KB-3-1 | NIH3T3 -7.39% | HACAT [2]

C=C(C(=O)OC)[C@@H]1CC=C2C=CC(=O)[C@H](C)[C@@]2(C)C1
inactive: CRL-7250 4.23% | HaCat [1] | KB-3-1 -5.91% | NIH3T3 | HACAT [2]

CCC(CC)Nc1nc(C)c(-c2ccc(OC(F)(F)F)cc2OC)nc1OC
inactive: CRL-7250 -15% | HaCat [1] | KB-3-1 0.138% | NIH3T3 0.268% | HACAT [2]

C=C1CCCC2(C)CCC(C(C)(C)OC3OC(C)C(O)C(O)C3OC(=O)/C(C)=C\C)CC12 (stereo not given)
inactive: CRL-7250 3.11% | HaCat [1] | KB-3-1 -8.14% | NIH3T3 | HACAT [2] inactive [at 17.4 µM]

O=C(c1ccc(OC(F)F)c(C#Cc2ccccn2)c1)N1Cc2cccnc2C1
inactive: CRL-7250 4.31% | HaCat [1] | KB-3-1 -1.9% | NIH3T3 3.1% | HACAT [2]

CNCCC(c1cccs1)c1ccc(O)c2ccccc12 (stereo not given)
inactive: CRL-7250 3.5% | HaCat [1] | KB-3-1 6.48% | NIH3T3 | HACAT [2]

CCC(C)/C=C(C)/C=C/C1=CC2=C(Cl)C(=O)C(C)(OC(C)=O)C(=O)C2(O)C(OC)O1 (stereo not given)
inactive: CRL-7250 | HaCat [1] | KB-3-1 | NIH3T3 | HACAT [2] inactive [at 17.4 µM]

COc1ccncc1C(=O)NC(=O)Nc1ccc(-c2ccccc2)c(C(F)(F)F)c1
inactive: CRL-7250 | HaCat [1] | KB-3-1 -11.2% | NIH3T3 3.25% | HACAT [2]

COc1ccc(CCO[C@@H]2O[C@H](CO[C@H]3OC[C@](O)(CO)[C@H]3O)[C@@H](OC(=O)/C=C/c3ccc(O)c(O)c3)[C@H](O[C@@H]3O[C@@H](C)[C@H](O)[C@@H](O)[C@H]3O)[C@H]2O)cc1OC
inactive: CRL-7250 -14.2% | HaCat [1] | KB-3-1 2.16% | NIH3T3 -1.58% | HACAT [2] inactive [at 17.4 µM]

O=C(O)c1cc(N(Cc2ccc(C3CCCCC3)cc2)C(=O)c2ccc(Oc3ccccc3)cc2)ccc1O
inactive: CRL-7250 -16.9% | HaCat [1] | KB-3-1 | NIH3T3 -0.211% | HACAT [2]

C=CC(=O)N1CC(N2CCN(C(=O)CNc3cc(C4CC4)c(Cl)cc3O)CC2)C1
inactive: CRL-7250 | HaCat [1] | KB-3-1 | NIH3T3 | HACAT [2]

CCOc1ccc(CCNC(=O)c2cc3sc(Cl)cc3n2C)cc1OCC
inactive: CRL-7250 -5.08% | HaCat [1] | KB-3-1 -5.99% | NIH3T3 | HACAT [2]

Reference: PubChem BioAssay (NCATS)
